According to the supplement of paper PMC7261846:
Counter-ions that a name gives are not always drawn. ± gives the uncertainty stated by the source.

Tested on: Candida albicans SNY425 biofilm
Assay: biofilm OD600 with compound plus antifungal (OD600 (absorbance)); higher = more biofilm remaining
[1] = assay detail: disruption of 24-h mature biofilm (compound + antifungal for a second 24 h)
[2] = assay detail: sustained inhibition (compound + antifungal during 90-min adherence and 24-h growth)

Which results are given for `O=C(O[C@@H]1Cc2c(O)cc(O)cc2O[C@@H]1c1cc(O)c(O)c(O)c1)c1cc(O)c(O)c(O)c1` [Epigallocatechin gallate] + C[C@@H]1[C@H](O)[C@@H](C)/C=C/C=C/C=C/C=C/C=C/C=C/C=C/[C@H](O[C@@H]2O[C@H](C)[C@@H](O)[C@H](N)[C@@H]2O)C[C@@H]2O[C@](O)(C[C@@H](O)C[C@@H](O)[C@H](O)CC[C@@H](O)C[C@@H](O)CC(=O)O[C@H]1C)C[C@H](O)[C@H]2C(=O)O [amphotericin B] (first compound 12.5 µM)?
biofilm OD600 [1]: 0.27 ± 0.017; biofilm OD600 [2]: 0.231 ± 0.014

For `CC(C)C[C@@H](C=O)NC(=O)[C@H](CC(C)C)NC(=O)[C@H](CC(C)C)NC(=O)OCc1ccccc1` + CC[C@H](C)C[C@H](C)CCCCCCCCC(=O)N[C@H]1C[C@@H](O)[C@@H](NCCN)NC(=O)[C@@H]2[C@@H](O)CCN2C(=O)[C@H]([C@H](O)CCN)NC(=O)[C@H]([C@H](O)[C@@H](O)c2ccc(O)cc2)NC(=O)[C@@H]2C[C@@H](O)CN2C(=O)[C@H]([C@@H](C)O)NC1=O [caspofungin] (first compound 12.5 µM), which “biofilm OD600” value [1] is on record?
Its value is 0.281 ± 0.0049.

What about the “biofilm OD600” value [2] of the same compound?
The value was 0.193 ± 0.0098.

Which results are given for `CSCCC(C=O)NC(=O)C(CC(C)C)NC(=O)[C@H](CC(C)C)NC(C)=O` (stereo not given in full) [Calpain Inhibitor II (ALLM)] + CC[C@H](C)C[C@H](C)CCCCCCCCC(=O)N[C@H]1C[C@@H](O)[C@@H](NCCN)NC(=O)[C@@H]2[C@@H](O)CCN2C(=O)[C@H]([C@H](O)CCN)NC(=O)[C@H]([C@H](O)[C@@H](O)c2ccc(O)cc2)NC(=O)[C@@H]2C[C@@H](O)CN2C(=O)[C@H]([C@@H](C)O)NC1=O [caspofungin] (first compound 12.5 µM)?
biofilm OD600 [1]: 0.249 ± 0.0042; biofilm OD600 [2]: 0.178 ± 0.0059

Which results are given for `C[C@]1(Cn2ccnn2)[C@H](C(=O)O)N2C(=O)C[C@H]2S1(=O)=O` [Tazobactam] + CC[C@H](C)C[C@H](C)CCCCCCCCC(=O)N[C@H]1C[C@@H](O)[C@@H](NCCN)NC(=O)[C@@H]2[C@@H](O)CCN2C(=O)[C@H]([C@H](O)CCN)NC(=O)[C@H]([C@H](O)[C@@H](O)c2ccc(O)cc2)NC(=O)[C@@H]2C[C@@H](O)CN2C(=O)[C@H]([C@@H](C)O)NC1=O [caspofungin] (first compound 12.5 µM)?
biofilm OD600 [1]: 0.275 ± 0.014; biofilm OD600 [2]: 0.181 ± 0.0097

`CC(C)CCNC(=O)[C@H](CC(C)C)NC(=O)[C@H]1O[C@@H]1C(=O)O` + C[C@@H]1[C@H](O)[C@@H](C)/C=C/C=C/C=C/C=C/C=C/C=C/C=C/[C@H](O[C@@H]2O[C@H](C)[C@@H](O)[C@H](N)[C@@H]2O)C[C@@H]2O[C@](O)(C[C@@H](O)C[C@@H](O)[C@H](O)CC[C@@H](O)C[C@@H](O)CC(=O)O[C@H]1C)C[C@H](O)[C@H]2C(=O)O [amphotericin B] (first compound 12.5 µM) was tested. Which “biofilm OD600” value [1] did it give?
The value was 0.27 ± 0.0079.

And the “biofilm OD600” value [2]?
The value was 0.21 ± 0.0074.

With `CC(C)c1nc(CN(C)C(=O)N[C@H](C(=O)N[C@@H](Cc2ccccc2)C[C@H](O)[C@H](Cc2ccccc2)NC(=O)OCc2cncs2)C(C)C)cs1` [ritonavir] + OC(Cn1cncn1)(Cn1cncn1)c1ccc(F)cc1F [fluconazole] (first compound 12.5 µM) as the compound, how does the “biofilm OD600” value [1] read?
Its value is 0.249 ± 0.0077.

And the “biofilm OD600” value [2]?
Its value is 0.168 ± 0.014.

`CSCCC(C=O)NC(=O)C(CC(C)C)NC(=O)[C@H](CC(C)C)NC(C)=O` (stereo not given in full) [Calpain Inhibitor II (ALLM)] + OC(Cn1cncn1)(Cn1cncn1)c1ccc(F)cc1F [fluconazole] (first compound 12.5 µM) was tested. Which “biofilm OD600” value [1] did it give?
The value was 0.239 ± 0.0058.

And the “biofilm OD600” value [2]?
Its value is 0.146 ± 0.0052.

For `CC[C@H](C)[C@H](N)C(=O)N1CCSC1` [P32/98 hemifumarate salt] + OC(Cn1cncn1)(Cn1cncn1)c1ccc(F)cc1F [fluconazole] (first compound 12.5 µM), which “biofilm OD600” value [1] is on record?
Its value is 0.249 ± 0.0087.

And the “biofilm OD600” value [2]?
Its value is 0.128 ± 0.0045.

Which “biofilm OD600” value [1] does the source give for `CO[C@@H]1[C@H](OC(=O)/C=C/C=C/C=C/C=C/C(=O)O)CC[C@]2(CO2)[C@H]1[C@@]1(C)O[C@@H]1CC=C(C)C` [Fumagillin] + C[C@@H]1[C@H](O)[C@@H](C)/C=C/C=C/C=C/C=C/C=C/C=C/C=C/[C@H](O[C@@H]2O[C@H](C)[C@@H](O)[C@H](N)[C@@H]2O)C[C@@H]2O[C@](O)(C[C@@H](O)C[C@@H](O)[C@H](O)CC[C@@H](O)C[C@@H](O)CC(=O)O[C@H]1C)C[C@H](O)[C@H]2C(=O)O [amphotericin B] (first compound 12.5 µM) here?
The value was 0.264 ± 0.0097.

What about the “biofilm OD600” value [2] of the same compound?
The value was 0.185 ± 0.0052.

Which results are given for `O=C(NCCCCN1CCOCC1)c1cc2ccccc2o1` + OC(Cn1cncn1)(Cn1cncn1)c1ccc(F)cc1F [fluconazole] (first compound 12.5 µM)?
biofilm OD600 [1]: 0.258 ± 0.0098; biofilm OD600 [2]: 0.158 ± 0.008

For `N[C@H](C(=O)O)[C@@H]1CC(Cl)=NO1` [Acivicin] + C[C@@H]1[C@H](O)[C@@H](C)/C=C/C=C/C=C/C=C/C=C/C=C/C=C/[C@H](O[C@@H]2O[C@H](C)[C@@H](O)[C@H](N)[C@@H]2O)C[C@@H]2O[C@](O)(C[C@@H](O)C[C@@H](O)[C@H](O)CC[C@@H](O)C[C@@H](O)CC(=O)O[C@H]1C)C[C@H](O)[C@H]2C(=O)O [amphotericin B] (first compound 4 µM), which “biofilm OD600” value [1] is on record?
Its value is 0.31 ± 0.0054.

And the “biofilm OD600” value [2]?
The value was 0.181 ± 0.006.

With `Cc1c(O)cccc1C(=O)N[C@@H](CSc1ccccc1)[C@H](O)CN1C[C@H]2CCCC[C@H]2C[C@H]1C(=O)NC(C)(C)C` [nelfinavir] + C[C@@H]1[C@H](O)[C@@H](C)/C=C/C=C/C=C/C=C/C=C/C=C/C=C/[C@H](O[C@@H]2O[C@H](C)[C@@H](O)[C@H](N)[C@@H]2O)C[C@@H]2O[C@](O)(C[C@@H](O)C[C@@H](O)[C@H](O)CC[C@@H](O)C[C@@H](O)CC(=O)O[C@H]1C)C[C@H](O)[C@H]2C(=O)O [amphotericin B] (first compound 12.5 µM) as the compound, how does the “biofilm OD600” value [1] read?
Its value is 0.237 ± 0.0057.

And the “biofilm OD600” value [2]?
The value was 0.112 ± 0.01.

With `CNC(=O)[C@H](Cc1c[nH]c2ccccc12)NC(=O)[C@@H](CC(=O)NO)CC(C)C` + CC[C@H](C)C[C@H](C)CCCCCCCCC(=O)N[C@H]1C[C@@H](O)[C@@H](NCCN)NC(=O)[C@@H]2[C@@H](O)CCN2C(=O)[C@H]([C@H](O)CCN)NC(=O)[C@H]([C@H](O)[C@@H](O)c2ccc(O)cc2)NC(=O)[C@@H]2C[C@@H](O)CN2C(=O)[C@H]([C@@H](C)O)NC1=O [caspofungin] (first compound 12.5 µM) as the compound, how does the “biofilm OD600” value [1] read?
Its value is 0.278 ± 0.01.

And the “biofilm OD600” value [2]?
Its value is 0.187 ± 0.0076.

How did the “biofilm OD600” value [1] turn out when `C[C@H](NC(=O)[C@@H]1CCCN1C(=O)[C@@H]1CCCN1C(=O)[C@@H](O)[C@H](N)Cc1ccccc1)C(N)=O` [Apstatin] + C[C@@H]1[C@H](O)[C@@H](C)/C=C/C=C/C=C/C=C/C=C/C=C/C=C/[C@H](O[C@@H]2O[C@H](C)[C@@H](O)[C@H](N)[C@@H]2O)C[C@@H]2O[C@](O)(C[C@@H](O)C[C@@H](O)[C@H](O)CC[C@@H](O)C[C@@H](O)CC(=O)O[C@H]1C)C[C@H](O)[C@H]2C(=O)O [amphotericin B] (first compound 12.5 µM) was run?
Its value is 0.294 ± 0.0093.

And the “biofilm OD600” value [2]?
The value was 0.193 ± 0.0078.

How did the “biofilm OD600” value [1] turn out when `NC(=O)c1cccc(-c2cccc(OC(=O)NC3CCCCC3)c2)c1` + OC(Cn1cncn1)(Cn1cncn1)c1ccc(F)cc1F [fluconazole] (first compound 12.5 µM) was run?
The value was 0.283 ± 0.0052.

What about the “biofilm OD600” value [2] of the same compound?
Its value is 0.118 ± 0.0073.

Which results are given for `CC(C)CC(=O)N[C@H](C(=O)N[C@H](C(=O)N[C@@H](CC(C)C)[C@@H](O)CC(=O)N[C@@H](C)C(=O)N[C@@H](CC(C)C)[C@@H](O)CC(=O)O)C(C)C)C(C)C` [Pepstatin A] + OC(Cn1cncn1)(Cn1cncn1)c1ccc(F)cc1F [fluconazole] (first compound 12.5 µM)?
biofilm OD600 [1]: 0.255 ± 0.007; biofilm OD600 [2]: 0.144 ± 0.0099

Which results are given for `N=C(N)Nc1ccc(C(=O)Oc2ccc3cc(C(=N)N)ccc3c2)cc1` [Nafamostat mesylate] + OC(Cn1cncn1)(Cn1cncn1)c1ccc(F)cc1F [fluconazole] (first compound 12.5 µM)?
biofilm OD600 [1]: 0.262 ± 0.011; biofilm OD600 [2]: 0.104 ± 0.0089

With `NCCCC[C@H](N[C@@H](CCc1ccccc1)C(=O)O)C(=O)N1CCC[C@H]1C(=O)O` [Lisinopril] + C[C@@H]1[C@H](O)[C@@H](C)/C=C/C=C/C=C/C=C/C=C/C=C/C=C/[C@H](O[C@@H]2O[C@H](C)[C@@H](O)[C@H](N)[C@@H]2O)C[C@@H]2O[C@](O)(C[C@@H](O)C[C@@H](O)[C@H](O)CC[C@@H](O)C[C@@H](O)CC(=O)O[C@H]1C)C[C@H](O)[C@H]2C(=O)O [amphotericin B] (first compound 12.5 µM) as the compound, how does the “biofilm OD600” value [1] read?
Its value is 0.27 ± 0.012.

And the “biofilm OD600” value [2]?
The value was 0.173 ± 0.014.

`O=C1Nc2ccc([N+](=O)[O-])cc2C1=O` [5-Nitroisatin] + C[C@@H]1[C@H](O)[C@@H](C)/C=C/C=C/C=C/C=C/C=C/C=C/C=C/[C@H](O[C@@H]2O[C@H](C)[C@@H](O)[C@H](N)[C@@H]2O)C[C@@H]2O[C@](O)(C[C@@H](O)C[C@@H](O)[C@H](O)CC[C@@H](O)C[C@@H](O)CC(=O)O[C@H]1C)C[C@H](O)[C@H]2C(=O)O [amphotericin B] (first compound 12.5 µM) was tested. Which “biofilm OD600” value [1] did it give?
The value was 0.256 ± 0.005.

And the “biofilm OD600” value [2]?
Its value is 0.159 ± 0.013.

With `CO[C@@H]1[C@H](OC(=O)/C=C/C=C/C=C/C=C/C(=O)O)CC[C@]2(CO2)[C@H]1[C@@]1(C)O[C@@H]1CC=C(C)C` [Fumagillin] + CC[C@H](C)C[C@H](C)CCCCCCCCC(=O)N[C@H]1C[C@@H](O)[C@@H](NCCN)NC(=O)[C@@H]2[C@@H](O)CCN2C(=O)[C@H]([C@H](O)CCN)NC(=O)[C@H]([C@H](O)[C@@H](O)c2ccc(O)cc2)NC(=O)[C@@H]2C[C@@H](O)CN2C(=O)[C@H]([C@@H](C)O)NC1=O [caspofungin] (first compound 12.5 µM) as the compound, how does the “biofilm OD600” value [1] read?
Its value is 0.257 ± 0.0085.

What about the “biofilm OD600” value [2] of the same compound?
The value was 0.166 ± 0.0044.
